Assay results from PubChem BioAssay (NCATS).
Values joined by “and” are separate entries in the source; they are usually repeats but may differ in a detail not shown here. Equal entries are not always repeated. Results filed as inconclusive are left out. Active and inactive are the calls of the source. Calls follow the shape of the dose curve; as a rule, active = well fitted curve in the direction sought with a large enough effect; inconclusive = small, poorly fitted or top-dose-only effect, or another doubt; inactive = no such curve, though single readings can be large; an effect the other way counts as inactive or inconclusive.

Experiments:
[1] = Viability qHTS for spleen associated tyrosine kinase inhibitor (SYKi) naive MV4-11 cells (AID 1963823); also: nearly all actives have a fitted effect of over 40% in size
How it was run: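 Seeding of 500 SYKi-naive MV4-11 cells per well onto pre-dispensed compounds preceded a 72 hr incubation at 37 C. Luminescent CellTiter-Glo signal, read after 10 min at room temperature, reflected viable cells.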

[2] = Quantitative highthroughput screen to assess conditional lethalithy of NOMO1 cells grown in RPMI1640 with untreated serum (RPMI+s) (AID 1963876); also: nearly all actives have a fitted effect of over 35% in size;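 as to Viability: 100% = DMSO wells and 0% = empty wells without cells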
How it was run: (§1)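 Each medium arm—HPLM with 10% dialyzed FBS, or RPMI1640 with 5 mM glucose and 10% untreated or dialyzed FBS—was screened against an 11-point, 3-fold compound titration for 48 h at 37 °C, with CellTiter-Glo luminescence as endpoint.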

[3] = Quantitative highthroughput screen to assess conditional lethalithy of NOMO1 cells grown in RPMI1640 with dialyzed fetal bovine serum (RPMI+ds) (AID 1963877); also: nearly all actives have a fitted effect of over 30% in size;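 as to Viability: series mostly up to about 46 µM; 100% = DMSO control wells and 0% = empty wells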
How it was run: as §1

[4] = Quantitative highthroughput screen to assess conditional lethalithy of NOMO1 cells grown in Human Plasma-Like Medium with dialyzed fetal bovine serum (HPLM+ds) (AID 1963878); also: nearly all actives have a fitted effect of over 35% in size;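 as to Viability: 100% = DMSO wells and 0% = empty wells on each plate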
How it was run: as §1

[5] = Quantitative highthroughput screen to assess conditional lethalithy of P12 Ichikawa cells grown in Human Plasma-Like Medium with dialyzed fetal bovine serum (HPLM+ds) (AID 1963879); settings: Potency: viability; also: nearly all actives have a fitted effect of over 35% in size; as to Viability: series mostly up to about 46 µM
How it was run: as §1

[6] = Quantitative highthroughput screen to assess conditional lethalithy of P12 Ichikawa cells grown in RPMI1640 with dialyzed fetal bovine serum (RPMI+ds) (AID 1963880); settings: Potency: P12-Ichikawa viability; also: nearly all actives have a fitted effect of over 35% in size;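 as to Viability: 100% = DMSO wells and 0% = empty wells on each plate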
How it was run: as §1

[7] = Quantitative highthroughput screen to assess conditional lethalithy of P12 Ichikawa cells grown in RPMI1640 with untreated serum (RPMI+s) (AID 1963881); settings: Potency: viability; also: nearly all actives have a fitted effect of over 35% in size;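 as to Viability: series mostly up to about 46 µM; 100% = DMSO wells and 0% = empty wells without cells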
How it was run: as §1

[8] = Quantitative highthroughput screen to assess conditional lethalithy of SEM cells grown in Human Plasma-Like Medium with dialyzed fetal bovine serum (HPLM+ds) (AID 1963882); also: nearly all actives have a fitted effect of over 35% in size; as to Viability: series mostly up to about 46 µM
How it was run: as §1

[9] = Quantitative highthroughput screen to assess conditional lethalithy of SEM cells grown in RPMI1640 with unreated serum (RPMI+s) (AID 1963883); also: nearly all actives have a fitted effect of over 35% in size;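 as to Viability: 100% = DMSO wells and 0% = empty wells without cells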
How it was run: as §1

[10] = Quantitative highthroughput screen to assess conditional lethalithy of SEM cells grown in RPMI1640 with dialyzed fetal bovine serum (RPMI+ds) (AID 1963884); also: nearly all actives have a fitted effect of over 35% in size;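 as to Viability: series mostly up to about 46 µM; 100% = DMSO control wells and 0% = empty wells without cells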
How it was run: as §1

[11] = Cellular viability qHTS for adrenocortical cancer (ACC) cell line NCI-H295R (AID 1963990); also: nearly all actives have a fitted effect of over 60% in size;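 as to activity change, negative = viability loss: 0% = DMSO only wells and -100% = full killing with cytotoxic reference compound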
How it was run: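 IC50 and maximal efficacy derive from four-parameter logistic modelling of titration curves, with reads scaled between DMSO-only wells (0%) and doxorubicin hydrochloride (100% inhibition). Compounds spanned up to 46 uM over 48 h.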

[12] = Cellular viability qHTS for adrenocortical cancer (ACC) cell line SW-13 (AID 1963989); settings: SW-13 ACC cells viability, CellTiter-Glo, 48 h; activity (max response): stronger effect = lower value; also: nearly all actives have a fitted effect of over 65% in size;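 as to activity (max response): cells grown in serum-free medium with ITS supplement; % is scaled to controls: 0 for no effect and ±100 for the full control effect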
How it was run: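 Luminescent ATP read-out (CellTiter-Glo, 20 min at room temperature) measured metabolically competent SW-13 cells after 48 h compound treatment. Final concentrations spanned up to 46 uM; bortezomib served as positive control.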
Potency is read from the fitted curve at half-maximal effect.

O=P(O)(O)C(O)(Cn1ccnc1)P(=O)(O)O
inactive: viability (% of control) [1] 79.2% [at 4.97 µM] | Potency [2] | Potency [3] | Potency [4] | Potency [5] | Potency [6] | Potency [7] | Potency [8] | Potency [9] | Potency [10] | activity change, negative = viability loss [11] -3.44% [at 3.81 µM]

CC(C)C(C)C=CC(C)C1CCC2C3=CC=C4CC(O)CCC4(C)C3CCC21C (configuration not stated)
inactive: Potency [1] | Potency [2] | Potency [3] | Potency [4] | Potency [5] | Potency [6] | Potency [7] | Potency [8] | Potency [9] | Potency [10] | activity (max response) [12] 11.2% | Potency [11]

CN(C)c1cccc(-c2c3c(=O)n(-c4ccccc4Cl)[nH]c3cc(=O)n2C)c1
active: Potency [2] 933 nM | Potency [3] 831 nM | Potency [4] 588 nM | Potency [5] 831 nM | Potency [7] 1050 nM | Potency [8] 1050 nM | Potency [9] 1050 nM | Potency [10] 831 nM
inactive: Potency [1]

CCCCC(CC)COC(=O)C(C#N)=C(c1ccccc1)c1ccccc1 (configuration not stated)
active: Potency [1] 26.6 µM
inactive: Potency [2] | Potency [3] | Potency [4] | Potency [5] | Potency [7] | Potency [8] | Potency [9] | Potency [10] | activity (max response) [12] 0.298% and -14.7% | Potency [11]

CC(C(=O)O)c1ccc(-c2ccccc2)c(F)c1 (configuration not stated)
active: Potency [8] 14800 nM
inactive: Potency [1] | Potency [2] | Potency [3] | Potency [4] | activity (max response) [12] -8.73% | Potency [11]

COc1nc(C)cnc1NS(=O)(=O)c1cccnc1-c1ccc(-c2nnco2)cc1
inactive: Potency [1] | Potency [2] | Potency [3] | Potency [4] | Potency [5] | Potency [6] | Potency [7] | Potency [8] | Potency [9] | Potency [10] | activity (max response) [12] 3.93% | Potency [11]

O=C1C(c2c(O)[nH]c3ccccc23)=Nc2ccccc21
inactive: Potency [1] | Potency [2] | Potency [3] | Potency [4] | Potency [5] | Potency [6] | Potency [7] | Potency [8] | Potency [9] | Potency [10] | activity (max response) [12] -5.8% | Potency [11]

NC(=O)c1cccc(-c2cccc(OC(=O)NC3CCCCC3)c2)c1
active: Potency [5] 332 nM
inactive: Potency [1] | Potency [2] | Potency [3] | Potency [4] | activity (max response) [12] -29.9% | Potency [11]

Cc1cccc(Nc2nc(-c3ccncc3)cs2)c1
active: Potency [1] 8.2 µM | Potency [6] 18700 nM | Potency [11] 25100 nM
inactive: Potency [2] | Potency [3] | Potency [4] | Potency [5]

Cc1ccc(NC(=O)C2(c3ccc4c(c3)OC(F)(F)O4)CC2)nc1-c1cccc(C(=O)O)c1
active: Potency [2] 166 nM | Potency [3] 209 nM | Potency [4] 187 nM | Potency [5] 187 nM | Potency [6] 187 nM | Potency [7] 148 nM | Potency [8] 93.5 nM | Potency [9] 74.3 nM | Potency [10] 83.3 nM
inactive: Potency [1] | Potency [11]

CC(C)(C#N)c1cc(Cn2cncn2)cc(C(C)(C)C#N)c1
inactive: Potency [1] | Potency [2] | Potency [3] | Potency [4] | Potency [5] | Potency [6] | Potency [7] | Potency [8] | Potency [9] | Potency [10] | activity (max response) [12] 5.22% | Potency [11]

COc1cc(Nc2ncc(F)c(Nc3ccc4c(n3)N(COP(=O)(O)O)C(=O)C(C)(C)O4)n2)cc(OC)c1OC
inactive: Potency [2] | Potency [3] | Potency [4] | Potency [5] | Potency [6]
active: Potency [1] 92 nM and 259 nM and 83.3 nM | Potency [12] 14100 nM

O=C(NCCCNc1nc(Nc2cccc(NC(=O)N3CCCC3)c2)ncc1I)c1cccs1
inactive: Potency [2] | Potency [3] | Potency [4] | Potency [5] | Potency [6] | Potency [7] | Potency [11]
active: Potency [1] 0.0517 µM

CC(C)[C@@H](CS(=O)(=O)C(C)C)N1C(=O)[C@@](C)(CC(=O)O)C[C@H](c2cccc(Cl)c2)[C@H]1c1ccc(Cl)cc1
active: Potency [1] 18.6 µM | Potency [2] 1660 nM | Potency [3] 2090 nM | Potency [5] 209 nM | Potency [6] 1170 nM | Potency [7] 933 nM | Potency [8] 4170 nM | Potency [9] 295 nM

C[C@H](NC(=O)Cc1cc(F)cc(F)c1)C(=O)N[C@@H]1C(=O)N(C)c2ccccc2-c2ccccc21
active: Potency [2] 11800 nM | Potency [3] 14800 nM | Potency [4] 4690 nM | Potency [5] 2640 nM | Potency [6] 7430 nM | Potency [8] 4180 nM | Potency [9] 1180 nM | Potency [10] 3320 nM
inactive: Potency [1] | activity (max response) [12] -7.45%

N[C@@]1(C(=O)O)CS(=O)(=O)[C@H]2[C@H](C(=O)O)[C@H]21
inactive: Potency [1] | Potency [2] | Potency [3] | Potency [4] | Potency [5] | Potency [6] | Potency [7] | activity (max response) [12] 10.9%
